ID4 binder: binders of human ID4 protein. 1.2% of 31,000 active. calls only. small molecule microarray, Flag-ID4 binding, fluorescence F/B; call rule not given here;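 further: a binder raises fluorescence above local background on the spot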
Target sequence (P47928 whole entry, looked up): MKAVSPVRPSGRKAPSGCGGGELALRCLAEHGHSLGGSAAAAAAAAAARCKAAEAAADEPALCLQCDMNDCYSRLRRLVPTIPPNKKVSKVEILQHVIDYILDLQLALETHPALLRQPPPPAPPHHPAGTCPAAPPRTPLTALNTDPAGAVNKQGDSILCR
Calls only; n = inactive; + = active, no number. The entries come from a sample that favours hits as a whole.

SMILES	ID4 binder
CCn1c2ccccc2n2c(SC(C)C(=O)O)nnc12 (stereo not drawn)	n
COc1ccc(NC(=O)Nc2cccc3c2O[C@H](CN(C)S(=O)(=O)c2ccc(Cl)cc2)[C@H](C)CN([C@H](C)CO)C3=O)cc1	n
Cc1ccc(-c2nn(C)c(=O)c3ccccc23)cc1CNC(=O)CN1CCOCC1	n
C[C@@H]1CN([C@@H](C)CO)S(=O)(=O)c2ccc(C3=CCCC3)cc2O[C@H]1CN(C)C(=O)Nc1ccc2c(c1)OCO2	+
CCC(Sc1nnc(-c2ccccc2)n1-c1ccccc1)C(=O)Nc1ccc(Cl)cc1 (stereo not drawn)	n
CC(C)NC(=O)N(C)C[C@H]1Oc2cc(C3=CCCC3)ccc2S(=O)(=O)N([C@H](C)CO)C[C@H]1C	n
CCCCCCC(=O)OC1OC(CO)C(O)C2OCC(C(=O)O)COC12 (stereo not drawn)	n
NS(=O)(=O)c1ccc(NC(=O)CN2CCN(Cc3ccccc3)CC2)cc1	+
CNC[C@H]1Oc2ccc(NC(=O)Cc3cn(C)c4ccccc34)cc2CC(=O)N([C@@H](C)CO)C[C@@H]1C	n
O=C(C1CCCO1)N1CCN(C(=S)Nc2ccc(S(=O)(=O)Nc3ncccn3)cc2)CC1 (stereo not drawn)	n
CCC(C)CCC(O)C1=C(C)C(O)OC1=O (stereo not drawn)	n
CSc1ccccc1NC(=O)C(C)NS(=O)(=O)c1ccc(C)cc1 (stereo not drawn)	n
COc1ccc(S(=O)(=O)N[C@@H]2CCCN(Cc3ccc(OCCO)cc3)C2)cc1	n
COc1ccc(C(=O)Nc2sc3c(c2C(=O)Nc2cccc(OC)c2)CCC3)cc1	n
C=CCNc1oc(CC(C)C)nc1C#N	n
O=C(Nc1ccc(S(=O)(=O)NCC2CCCO2)cc1)C1CCCO1 (stereo not drawn)	n
CC(Sc1nc(=O)cc(N)n1-c1ccccc1)C(=O)Nc1ccc(Cl)cc1 (stereo not drawn)	n
O=C(O)c1cccc(CSc2nnc(-c3ccncc3)o2)c1	n
Cc1ccc(S(=O)(=O)NC(C)C(=O)Nc2ccc(Oc3ccccc3)cc2)cc1 (stereo not drawn)	n
Cc1nn2c(CN(c3ccccc3)S(=O)(=O)c3ccccc3)nnc2c2ccccc12	n
CC(=O)Nc1ccc(NC(=O)C(NC(=O)c2ccco2)C(C)C)cc1 (stereo not drawn)	n
COc1ccc(NC(=O)Nc2cccc3c2O[C@H](CN(C)S(=O)(=O)c2ccc(Cl)cc2)[C@H](C)CN([C@@H](C)CO)C3=O)cc1	+
Cn1c(SCC(=O)N2c3ccccc3Sc3ccccc32)nnc1-c1ccccc1Cl	n
Cc1nn2c(CN(C(=O)CN3CCOCC3)c3ccccc3)nnc2c2ccccc12	+
O=C(NCc1cccnc1)c1ccc2c(c1)C(=O)N(CC1CCCO1)C2=O (stereo not drawn)	n
SMILES	ID4 binder
CCn1cc(C(C)NC(=S)Nc2cccc([N+](=O)[O-])c2)c(C)n1 (stereo not drawn)	n
CCOc1ccccc1NC(=O)CN1C(=O)c2ccc([N+](=O)[O-])cc2C1=O	n
O=C(Nc1ccccc1)N[C@H](Cc1ccccc1)Cn1cc(CN2C(=O)COC[C@H]2c2ccccc2)nn1	+
O=C(CSc1nc2sc3c(c2c(=O)n1Cc1ccco1)CCC3)c1cc(Cl)sc1Cl	n
O=S(=O)(N[C@@H]1CCCN(Cc2ccc(OCCO)cc2)C1)c1ccc(-c2ccccc2)cc1	n
C[C@H]1CN([C@@H](C)CO)C(=O)c2cccc(NC(=O)c3cnccn3)c2O[C@@H]1CN(C)C(=O)Nc1ccccc1	+
C[C@@H]1CN([C@H](C)CO)C(=O)Cc2cc(NC(=O)Cc3ccccc3)ccc2O[C@H]1CN(C)C(=O)Nc1ccc2c(c1)OCO2	n
CCC(=O)N1CCc2cc(S(=O)(=O)NC(CC(C)C)C(=O)NC3CCCC3)ccc21 (stereo not drawn)	n
CCc1ccccc1NC(=O)c1ccccc1S(=O)(=O)c1ccccc1[N+](=O)[O-]	n
COc1cc2ncnc(Nc3ccc(Cl)cc3F)c2cc1OC	n
CC(=O)c1cccc(NC(=O)CSc2nc(C)cc(=O)[nH]2)c1	n
O=C(NCc1ccccn1)Nc1ccc(F)cc1F	n
Cc1ccc(-c2nn(C)c(=O)c3ccccc23)cc1S(=O)(=O)N1CCN(CCO)CC1	+
O=C1c2ccccc2C(=O)N1C[C@@H]1CCCN(Cc2ccc(OCCO)cc2)C1	+
Cc1occc1C(=O)Nc1sc2c(c1C(=O)NCc1cccnc1)CCCC2	+
COc1ccc(CN(C)C[C@@H]2Oc3ccc(NC(=O)Nc4ccc(OC)cc4)cc3CC(=O)N([C@H](C)CO)C[C@@H]2C)cc1	n
COc1ccc(CN(C)C[C@H]2Oc3ccc(NC(=O)Cc4cn(C)c5ccccc45)cc3CC(=O)N([C@@H](C)CO)C[C@@H]2C)cc1	n
Cc1nn2c(CN(C(=O)c3cccs3)c3ccccc3)nnc2c2ccccc12	n
CCc1cc2c(=O)n(-c3ccccc3)c(SCC(=O)Nc3ccc([N+](=O)[O-])cc3)nc2s1	n
Cc1nc(SCC(=O)Nc2oc(-c3ccccc3)c(-c3ccccc3)c2C#N)nc2c1CCCC2	n
COc1ccc(CN(C)C[C@H]2Oc3ccc(NC(=O)Cc4cn(C)c5ccccc45)cc3CC(=O)N([C@@H](C)CO)C[C@H]2C)cc1	n
CC(=O)c1ccc(NC(=O)Cn2cnc3c(sc4nc5c(cc43)COC(C)(C)C5)c2=O)cc1	n
COc1ccc(CN(C)C[C@@H]2Oc3ccc(NC(=O)Nc4ccc5c(c4)OCO5)cc3CC(=O)N([C@@H](C)CO)C[C@H]2C)cc1	+
O=C(CSc1nc2ccccc2c(=O)[nH]1)Nc1ccccc1C(=O)c1ccccc1	n
O=C1c2ccccc2C(=O)N1[C@@H]1CCCN(Cc2ccc(OCCO)cc2)C1	n
CCCC(=O)N(CCc1c[nH]c2ccccc12)[C@@H]1CC(C(=O)NCCO)=C[C@H](Oc2c(I)cc(CO)cc2OC)[C@H]1O	+

Compound activity as filed in PubChem BioAssay.
